Hits are enriched below; roughly 3.7% of the tested compounds scored in any of these assays.
tim23-1 inh – growth inhibitors of tim23-1 mutant yeast; S. cerevisiae tim23-1 growth, BacTiter-Glo luminescence, 24 h; inhibition, % at 20 µM; 330,000 compounds, 1.3% hits; AID 463212;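 active = growth inhibition of the mutant yeast at or above 50%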;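 note: temperature-sensitive mutant grown at 25 °C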
PfHsp90 set2 – growth inhibition of yeast expressing Plasmodium Hsp90 | inhibition, % at 9.4 µM | 310,000 compounds, 0.32% hits | S. cerevisiae expressing PfHsp90, BacTiter-Glo ATP, 48 h; yeast lacking PDR1 and PDR3 efflux regulators | AID 504621;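 active = every replicate shows inhibition above about 80%, whatever the replicate mean, limit read from the data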
TIM10 inh – inhibits growth of TIM10 yeast strain; S. cerevisiae TIM10 strain growth, BacTiter-Glo luminescence, 24 h; inhibition, % at 10 µM; 330,000 compounds, 1.4% hits; AID 463195;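 active = inhibition of 40% or more at the single tested concentration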;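 note: wild-type TIM10 isogenic control strain grown at permissive 25 °C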
tim10-1 inh – inhibits growth of tim10-1 mutant yeast | S. cerevisiae tim10-1 ts strain growth, BacTiter-Glo, 24 h | inhibition, % at 20 µM | 330,000 compounds, 2.2% hits | AID 463190;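 active = inhibition of at least 40%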;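 note: mutant grown at 25 °C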
NALP3 yeast inh – NALP3 inhibition in yeast; inhibition, % at 10 µM; AID 2825; 330,000 compounds, 0.39% hits; Yeast reconstituted NLRP3/ASC/caspase-1, beta-gal luminescence, 24 h;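 active = inhibition of 50% or more; inactive = inhibition below 50%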
NALP3 yeast conf – confirmation of NALP3 inhibitors in yeast. shares compounds with NALP3 yeast inh. 1,300 compounds, 81% hits. yeast expressing human NALP3, luminescence. inhibition, % at 10 µM; in the data active = inhibition above about 48%
Casp1-ASC yeast – active in yeast caspase-1-ASC counter-screen for NALP3 inhibitors. 1,000 compounds, 66% hits. shares compounds with NALP3 yeast inh. inhibition, % at 10 µM. yeast expressing Caspase-1-ASC, luminescence counter screen
NALP3 yeast rt – yeast NALP3 inhibition, confirmed on retest. shares compounds with NALP3 yeast inh. yeast expressing human NALP3, luminescence read-out. inhibition, % at 10 µM. 1,000 compounds, 53% hits. AID 488794
Numbers stand for hits; i = inactive; nt = not tested or not shown. Cut-off read from the data, not from the text of the source, unless noted: active = inhibition above about 50%; inactive = the rest.

SMILES | tim23-1 inh | PfHsp90 set2 | TIM10 inh | tim10-1 inh | NALP3 yeast inh | NALP3 yeast conf | Casp1-ASC yeast | NALP3 yeast rt
C=C1/C=C(\C)[C@](C)(O)C[C@H](O)CC(=O)[C@H](O)[C@@H](O)[C@H](C)C[C@H](C)OC(=O)/C(C)=C/CC/C=C/[C@@H]2O[C@H]2C[C@H](C)C1 | i | nt | i | i | 83 | 89 | nt | nt
COc1ccc2c(c1)C=C(C(=O)NCc1ccc(Cl)cc1)CO2 | i | 98 | i | i | i | nt | nt | nt
CC1(c2nnc(Cc3ccccc3)o2)CC(c2ccccc2[N+](=O)[O-])=NO1 (stereo not given) | i | 108.4 | i | i | i | nt | nt | nt
Oc1ccc2ccccc2c1CNc1ccc(Br)cc1 | i | nt | i | i | i | nt | nt | nt
Cc1ccc(S(=O)(=O)Nc2ccc3ccccc3c2[N+](=O)[O-])cc1 | nt | 115.4 | nt | nt | nt | nt | nt | nt
CCOC(=O)c1c(-c2ccccc2)csc1NC(=O)CSc1nnc(C)s1 | i | i | i | i | i | nt | nt | nt
Cc1ccc(CSc2[nH]c(=O)ncc2C)cc1 | i | i | i | i | i | nt | nt | nt
Oc1c(C=Nc2ccccc2)sc(=S)n1Cc1ccccc1 | i | i | i | i | i | nt | nt | nt
CC(=O)N(CN1C(=O)c2ccccc2C1=O)c1cccc(C)c1 | i | i | i | i | i | nt | nt | nt
O=C1CCCN1CCC1CCN(C2CC(=O)N(c3ccc(Cl)cc3)C2=O)CC1 (stereo not given) | i | 102.4 | i | i | i | nt | nt | nt
O=C1C=CC(=O)N1Cc1ccccc1 | i | 109.7 | i | i | i | nt | nt | nt
CCC1Oc2ccccc2N(Cc2ccccc2C)C1=O (stereo not given) | i | nt | i | i | i | i | nt | nt
COc1ccc(OC)c(N/C(C)=C/C(=O)c2ccccc2)c1 | i | i | i | i | i | nt | nt | nt
CN(C)CCN(C(=O)c1ccc(S(=O)(=O)N(C)c2ccccc2)cc1)c1nc2ccc(Cl)cc2s1 | i | i | i | i | i | nt | nt | nt
C[C@@H](C(O)c1ccccc1)N(C)C(=O)CCc1ccccc1 (stereo not given in full) | i | i | i | i | i | nt | nt | nt
COC1=CC(=O)[C@@]2([C@@H]1O)[C@@H](Cl)C[C@]13C(OC)=C(OC)C(=O)C[C@]21CCN3C | i | i | i | i | i | nt | nt | nt
O=C1/C(=C\c2ccc(Cl)cc2)CCC1CNc1ccc(Cl)cc1 (stereo not given) | nt | 147.0 | nt | nt | nt | nt | nt | nt
CC1CN(c2nc(N(C)c3ccccc3)nc(N)c2[N+](=O)[O-])CC(C)O1 (stereo not given) | i | i | i | i | 53 | i | i | i
CC(C)COC(=O)N1CCN(S(=O)(=O)c2ccc3c(c2)CCC3)CC1 | i | i | i | i | 53 | 51 | i | i
C=C1CCN(Cc2ccccc2)S(=O)(=O)c2ccccc21 | i | i | i | i | 51 | 66 | i | i
CCOc1cc(C)c(S(=O)(=O)Nc2ccc(Cl)cn2)cc1C | i | i | i | i | i | nt | nt | nt
O=C(Nc1cccc(O)c1)c1noc2c1CCc1ccccc1-2 | i | i | i | i | 63 | 58 | 52 | 57
O=C(N/N=C/c1ccc([N+](=O)[O-])o1)c1cn(-c2ccccc2)nc1-c1ccc(Cl)cc1 | i | nt | i | i | i | nt | nt | nt
O=C(NCCNCCO)c1c(O)c2cccc3c2n(c1=O)CCC3 | i | i | i | i | 53 | 63 | i | i
CC(C)c1cccc(C(C)C)c1OCCCCCN1CCOCC1 | i | nt | i | i | 69 | 74 | 78 | 66
SMILES | tim23-1 inh | PfHsp90 set2 | TIM10 inh | tim10-1 inh | NALP3 yeast inh | NALP3 yeast conf | Casp1-ASC yeast | NALP3 yeast rt
CC(C)c1c(O)ccc2c1CC[C@H]1C(C)(C)CCC[C@]21C | nt | 113 | nt | nt | nt | nt | nt | nt
COc1ccc(CC(=O)Nc2ccc(-c3noc(-c4cc(OC)c(OC)c(OC)c4)n3)cc2)cc1 | i | i | i | i | 58 | i | nt | nt
CC(CCc1ccccc1)NC(=O)c1ccc(Br)cc1 (stereo not given) | i | 112 | i | i | i | nt | nt | nt
CC(=O)c1c(C)[nH]c(C(=O)COC(=O)CNS(=O)(=O)c2ccccc2)c1C | i | nt | i | i | i | nt | nt | nt
CCSC1(SCC)N=C(N)C2(C#N)C(c3ccc(F)cc3)C12C#N (stereo not given) | i | i | i | i | 59 | 50 | 65 | i
Cc1cccc(NC(=S)NC(=O)C2CC2)c1 | i | i | i | i | i | nt | nt | nt
CC(C)(C)NC(=O)c1ccc(COc2ccc(Cl)cc2Cl)o1 | i | i | i | i | i | nt | nt | nt
CSc1ccc(/C=N/N(C)S(=O)(=O)c2ccc(C)cc2)cc1 | i | i | i | i | i | nt | nt | nt
N#C/C(=N\Nc1ccc(Cl)cc1)C(=O)c1ccsc1 | i | i | i | i | 55 | i | nt | nt
c1ccc(CSc2nc3ccccc3[nH]2)cc1 | i | i | i | i | i | nt | nt | nt
COc1ccccc1-c1c(C)nn2c(N3CCC(C(N)=O)CC3)cc(C)nc12 | i | i | i | i | i | nt | nt | nt
Nc1ccc(Br)cc1-c1nc2ccccc2[nH]c1=O | i | i | i | i | 54 | i | nt | nt
O=C(c1ccc2c(=O)n(C3CCCC3)c(=S)[nH]c2c1)N1CCc2ccccc21 | i | 109.0 | i | i | i | nt | nt | nt
Cc1ccc(N2C(=O)C3C4C=CC(CNC(=S)N5CCN(c6ccccc6)CC5)(O4)C3C2=O)cc1 (stereo not given) | i | 104 | i | i | i | nt | nt | nt
COc1ccc2nc(NC(=O)Cc3cccs3)sc2c1 | i | i | i | i | i | nt | nt | nt
O=C(N/N=C/C(Cl)=C\c1ccccc1)c1ccco1 | i | i | i | i | 59 | 61 | 74 | 56
CN1C(=O)c2cccc(NC(=O)Cc3ccccc3)c2C1=O | i | i | i | i | 50 | 50 | 60 | i
CCN(CC)CCN(C(=O)c1ccc2c(c1)CCCC2)c1nc2ccc(F)cc2s1 | i | i | i | i | i | nt | nt | nt
Nc1nc2c(nnn2Cc2ccc(Cl)c(Cl)c2)c(=O)[nH]1 | nt | i | nt | nt | nt | nt | nt | nt
OCCCNc1ncnc2scc(-c3ccc(Cl)cc3)c12 | i | i | i | i | i | nt | nt | nt
O=C(NC(=S)Nc1ccc2c(c1)OCO2)c1ccccc1 | i | i | i | i | i | nt | nt | nt
CC1C(=O)N2CCCc3cc(NC(=O)c4ccccc4Br)cc1c32 (stereo not given) | i | i | i | i | i | nt | nt | nt
CC(C)[C@H](NC(=O)[C@@H]1CSC2c3ccccc3C(=O)N21)C(=O)NCc1ccncc1 (stereo not given in full) | i | i | i | i | i | nt | nt | nt
O=C1[C@@H]2C(c3cccnc3)=NO[C@@H]2C(=O)N1c1ccc(Br)cc1 | i | 94 | i | i | i | nt | nt | nt
O=S(=O)(Nc1ccc(-n2cccc2)cc1)c1ccc(F)cc1 | i | i | i | i | i | nt | nt | nt
O=C(Nc1ccc(Nc2ccccc2)cc1)c1ccco1 | i | i | i | i | 75 | 70 | 79 | 75
Clc1ccc(-c2onc3c2CCCC3)cc1 | i | i | i | i | i | nt | nt | nt
CCc1ccc(C(=O)N/N=C(\C)c2cccnc2)s1 | i | i | i | i | i | nt | nt | nt
O=C(O)c1cc2c(s1)-c1ccccc1OC2 | i | i | i | i | i | nt | nt | nt
COC(=O)/C=C1\C(=O)N(c2nc3ccc(OC)cc3s2)C(=S)N1c1ccc(F)cc1 | i | nt | i | i | i | nt | nt | nt

Assay outcomes deposited in PubChem BioAssay by several laboratories.
